Compounds with a hit are over-represented: about 8.6% of the library has one in this group of screens.
Marburg entry = inhibitors of Marburg virus binding or entry into cells; Marburg virus pseudotype entry/binding inhibition, cell-based; Potency, µM (series often up to 49.2 µM), for inactives: at the top dose activity change, negative = inhibition, hits mostly inhibitors; hit rate 6.5% among 18,000; AID 720532
LASV entry inh = inhibitors of Lassa virus binding or entry into cells; Lassa virus pseudotyped entry inhibition, cell-based qHTS; Potency, µM (series often up to 49.2 µM), for the others: top-dose activity change, negative = inhibition, usual class: inhibitors; hit rate 4.1% among 18,000
Active calls of the source: *; ? = inconclusive; · = no result given; ! = not active in a repeat; [ ] = dose if it differs, or a comment. Calls follow the shape of the full dose curve; tested in HEK293 cells. % is scaled to controls: 0 for no effect and ±100 for the full control effect; potency is read from the fitted curve at half-maximal effect.

SMILES	Marburg entry	LASV entry inh
CC1(C)C(=O)CC[C@@]2(C)C1CC(O)[C@@]1(C)C3=CC(=O)OC(c4ccoc4)[C@]3(C)CCC21 (some centres undefined)	?	-5.1%
CCN(CC)CCOC[C@H]1O[C@@H](O)[C@H](OCCN(CC)CC)[C@@H](O)[C@@H]1O	-11.9%	-7.5%
CCC1CN(CC(=O)NC(C)CO)Cc2cc(OC)ccc2O1 (centres undefined)	1.2%	-1.5%
COc1cc(=O)n2c(c1C(=O)N(C)Cc1cscn1)CCN(C(=O)c1ccc(C)cc1C)CC2	-75.0%	-2.5%
CC(C)[C@@H]1NC(=O)[C@@H](Cc2ccccc2)NC(=O)[C@H](CC(=O)O)NC(=O)CNC(=O)[C@H](CCCN=C(N)N)NC1=O	-13.6%	-19.3%
CC(CC=O)CCCC(C)(C)O (centres undefined)	-2.5%	-28.9%
C=C1CC2COC(=O)C2(Cc2ccc3ccccc3c2)C1 (centres undefined)	-19.9%	-17.5%
C=C1C(=C/C=C2\CCC[C@]3(C)[C@@H]([C@H](C)CCCC(C)C)CC[C@@H]23)C[C@@H](O)C[C@@H]1O	-15.1%	15.8µM*
COc1ccc(OC)c(CN2CCOc3ccc(CN4CCC(O)(c5cccnc5)CC4)cc3C2)c1	?	-14.1%
Clc1ccc2c(c1)N=C(N1CCNCC1)c1ccccc1N2	10µM*	?
COc1ccc(NC(=O)C[C@H]2C(=O)N(Cc3ccccc3)C[C@@H]2C)cc1	23.6%	·
CCOC(=O)NN=C1C[C@@H](O)[C@@H](O)[C@@H]2[C@H]3C(=O)N(c4ccc(F)cc4F)C(=O)[C@@H]3CC[C@H]12	-21.5%[8.59 µM]	9.0%[8.59 µM]
CCCCC/C=C\C/C=C\C/C=C\C/C=C\CCCC(=O)Nc1ccc(O)cc1C	?	12.6µM*
COC(=O)[C@@H]1CCCN1Cc1ccc2c(c1)CN(Cc1nccs1)CCO2	-16.8%	-2.7%
O=C(NCC1CCC2(CCN(Cc3ccc4ncccc4c3)CC2)O1)C1CCCO1 (centres undefined)	-15.5%	-2.8%
O=C(O)c1ccc(-c2ccccc2C(F)(F)F)s1	8.5%	-10.2%
O=C(CCc1ccc(O)cc1)c1c(O)cc(O)cc1O[C@H]1OC(CO)C(O)C(O)C1O (some centres undefined)	1.9%	2.8%
Oc1ccc2c3c1O[C@H]1[C@@H](O)C=C[C@H]4[C@@H](C2)NCC[C@@]341	22.2%[107 µM]	1.2%[107 µM]
CCC(C)c1cc([N+](=O)[O-])cc([N+](=O)[O-])c1OC(=O)OC(C)C (centres undefined)	?	17.8µM*
CCCCCCCCCCCCC(=O)N1CCCC[C@H]1CNC(=O)[C@@H](N)CCCCN	28.2µM*	-27.7%
COc1cccc2c1cc([N+](=O)[O-])c1c(C(=O)O)cc3c(c12)OCO3	9.0%	-10.6%
COc1ccc(-c2ccccc2[C@H]2[C@@H]3C=CC[C@@H](C)[C@@H]3C(=O)N2Cc2ccccc2)cc1	14.1µM*	?
O=C(Nc1ccc(Br)cc1)c1cccc(S(=O)(=O)Nc2ccc(Br)cc2)c1	?	22.4µM*
C[C@@H]1CN(CCCn2c3ccccc3c3ccccc32)C[C@H](C)N1	7.94µM*	17.8µM*
O=C(c1ccc2c(c1)OCO2)N1CCCCC1	6.1%	1.3%
SMILES	Marburg entry	LASV entry inh
CN(C)CCO[C@](C)(c1ccccc1)c1ccccn1	0.5%[17.8 µM]	-13.2%[17.8 µM]
CC1(OC(=O)c2ccc(Cl)nc2)C(=O)C=C2C=C3CCCN3C=C2C1=O (centres undefined)	2.1%[8.59 µM]	13.3%[8.59 µM]
Cc1occc(=O)c1O	2.0%	-8.4%
C[C@]12CC[C@H]3[C@@H](CC=C4C[C@@H](O)CC[C@@]43C)[C@@H]1CC[C@@H]2O	25.3%	-9.5%
COC(=O)/C(C)=C\CC12OC(C)(C)C3CC(C=C4C(=O)c5c(OC)c6c(c(CC=C(C)C)c5OC431)OC(C)(CCC=C(C)C)C=C6)C2=O (centres undefined)	2.82µM*	4.47µM*
COC(=O)CCCC1=CC2=CC(=O)C(C)(OC(=O)c3cccs3)C(=O)C2=CN1C1CCCC1 (centres undefined)	43.8%[8.59 µM]	9.1%[8.59 µM]
O=C(/C=C/c1ccc(O)c(O)c1)OC(Cc1ccc(O)c(O)c1)C(=O)O (centres undefined)	8.91µM*	-5.1%
O=C(O)C1=CC(=C(c2ccc(O)c(C(=O)O)c2)c2ccc(O)c(C(=O)O)c2)C=CC1=O	0.445µM*	2.6%
CCCC(=O)O[C@]1(C(=O)CCl)[C@@H](C)C[C@H]2[C@@H]3CCC4=CC(=O)C=C[C@]4(C)[C@@]3(F)C(=O)C[C@@]21C	7.94µM*	?
CCN(CC)CCCCNc1ncc2cc(-c3cc(OC)cc(OC)c3)c(NC(=O)NC(C)(C)C)nc2n1	1.12µM*	12.6µM*
Cc1ccc(CNc2ncnc3sc(C(=O)N4CCCC(C(N)=O)C4)c(C)c23)o1 (centres undefined)	-20.3%	-6.1%
